ChEMBL document CHEMBL1157539, “Thousands of chemical starting points for antimalarial lead identification” (Nature, 2010)

System: Plasmodium falciparum
Experiment: GSK_TCMDC: Inhibition of Plasmodium falciparum 3D7 in whole red blood cells, using parasite LDH activity as an index of growth. Test compounds present at 2uM
Assay type: functional

Going from `CC(C)(C)c1cc(CN2CCN(Cc3ccccc3)CC2)cc(C(C)(C)C)c1O` to `Cc1cccc(Cn2nc(-c3ccccc3)c(N3CCCCC3)cc2=O)c1`, the Inhibition rises from 97% to 98%.

Compared with `CS(=O)(=O)CCNc1cc(N2CCc3ncnc(Nc4ccc(OCc5cccc(F)c5)c(Cl)c4)c3C2)ncn1`, `CNC(=O)c1cc(Nc2nnc(-c3ccc(C)c(S(=O)(=O)NC4CCCCC4)c3)c3ccccc23)ccc1OC` is lower in Inhibition: 96% for the first, 87% for the second.

Compared with `Br.CC1(C)NC(N)=NC(=N)N1OCCc1ccccc1`, `CCCC(C(=O)OCCNC)(c1ccccc1)c1ccccc1.Cl` is higher in Inhibition: 96% for the first, 98% for the second.

First: Cc1c(Cl)cccc1S(=O)(=O)Nc1ccc(CCN2CCC(N)CC2)cc1.Cl
Second: CC(C)(CNC(=O)C1CCN(Cc2ccc(Cl)cc2)CC1)c1nc(-c2ccc(Cl)c(O)c2)c(-c2ccncc2)[nH]1.Cl
The Inhibition of the first is lower: 90% for the first, 100% for the second.

First: CS(=O)(=O)c1ccc(-c2nc(NCC3CCCCC3)cc(C(F)(F)F)n2)cc1
Second: Cc1ccc(-c2cc(C(=O)Nc3ccc(S(=O)(=O)N4CCCC(C)C4)cc3)[nH]n2)c(O)c1 (stereo not given)
The Inhibition of the first is lower: 83% for the first, 100% for the second.

First: COc1ccc(-n2ccnc2SCC(=O)Nc2cc(Cl)ccc2OC)c(OC)c1
Second: CCOc1ccc2c(=NN=Cc3cccc(OC)c3)cc(C)[nH]c2c1
The Inhibition of the first is lower: 96% for the first, 97% for the second.

`Cl.N=C(N)NN=Cc1ccc2c(c1)Cc1ccccc1-2` and `Fc1ccc2c(NN=Cc3ccccc3F)ccnc2c1` are the same in Inhibition: 100% for the first, 100% for the second.

First: Clc1ccc2nnc(-c3c(Cl)cccc3Cl)n2n1
Second: Cc1cc(Nc2ccncc2)n2nc(C)c(-c3ccc(Cl)cc3)c2n1
The Inhibition of the first is lower: 96% for the first, 100% for the second.

`Cc1cc(=NN=Cc2ccccc2Cl)c2ccccc2[nH]1` and `Nc1c2c(nc3ccc(C(=O)Nc4ccccc4)cc13)CCCC2` are the same in Inhibition: 100% for the first, 100% for the second.

First: CCOC(=O)Nc1cc(-c2csc(N=C(N)N)n2)cc([N+](=O)[O-])c1
Second: CCCCNS(=O)(=O)c1ccc(NC(=O)c2cc([N+](=O)[O-])ccc2Cl)cc1
The Inhibition of the first is higher: 100% for the first, 92% for the second.

Going from `Cc1csc(-c2nc(NCCc3c(C)noc3C)ncc2-c2ccsc2)n1` to `COc1cc2nc(NCCc3ccccc3)nc(NCc3ccc(C#N)cc3)c2cc1OC`, the Inhibition rises from 90% to 100%.

First: CCc1ccnc2c(N3CCCC3=O)cc(C(=O)N[C@@H](Cc3ccccc3)[C@H](O)CNC3CCOCC3)cc12.O=CO
Second: CC1CCC(NC(=O)c2nn(-c3ccc(Cl)cc3)c(=O)c3ccccc23)CC1 (stereo not given)
The Inhibition of the first is higher: 99% for the first, 91% for the second.

First: CN(C)CCOc1cc(NC(=O)Nc2ccc(-c3ccccc3)cc2Cl)ccc1I
Second: CN1CCCc2ccc(NC(=O)Nc3ccc(-c4ccccc4)cc3)cc2C1
The Inhibition of the first is higher: 100% for the first, 97% for the second.

Compared with `NC1CCN(Cc2ccc(-c3ccc(-c4nc5ccccc5[nH]4)cc3)cc2)C1.O=C(O)C(F)(F)F` (stereo not given), `CCC(C)NC(=O)Nc1ccc(-c2cccc(-c3nc4cc(C(F)(F)F)ccc4[nH]3)c2)cc1` (stereo not given) is lower in Inhibition: 100% for the first, 97% for the second.

Going from `Cc1ccc(/C=C/C(=O)NCCCCCN2CCN(C(=O)Nc3ccc(Cl)c(C(F)(F)F)c3)CC2)cc1` to `O=C(/C=C/c1ccc(Cl)c(Cl)c1)NCCCCCN1CCC(NC(=O)Nc2cccc(F)c2)CC1`, the Inhibition rises from 93% to 100%.

Compared with `O=C1Nc2cccc3c2C1(CCCN1CCC(c2c[nH]c4cc(C(F)(F)F)ccc24)CC1)CCC3` (stereo not given), `CCCn1c(O)nnc1SCC(=O)Nc1cc(C(F)(F)F)ccc1Cl` is higher in Inhibition: 89% for the first, 96% for the second.

Compared with `[O-][s+]1nc(NCCCN(Cc2cccs2)c2ccccn2)c(NCc2ccccc2)n1` (stereo not given), `Oc1cccc(-c2cnc3ccc(NCc4ccc(F)cc4)nn23)c1` is lower in Inhibition: 92% for the first, 91% for the second.

Going from `Clc1ncnc2scc(-c3ccc(Br)cc3)c12` to `CC(C)NCC(O)Cn1c2ccc(Br)cc2c2cc(Br)ccc21` (stereo not given), the Inhibition rises from 95% to 99%.

First: CCCCCC(C)C(C)c1cc(OC(N)=O)c2c(c1)OC(C)(C)C=C2c1ccncc1 (stereo not given)
Second: CCN(CC)CCCCNc1cc(-c2[nH]c(C(C)(C)C)nc2-c2ccc3cc(OC)ccc3c2)ccn1.O=C(O)C(F)(F)F
The Inhibition of the first is higher: 96% for the first, 85% for the second.

Compared with `O=C1NC(=S)N/C1=C/C=C/c1ccc([N+](=O)[O-])o1`, `CC(C)(C)c1ccc(CNC(=O)c2cc(CNC3CCNC3)ccc2O)cc1` (stereo not given) is higher in Inhibition: 82% for the first, 94% for the second.

System: Plasmodium falciparum
Experiment: GSK_TCMDC: Inhibition of Plasmodium falciparum Dd2 in whole red blood cells, using parasite LDH activity as an index of growth. Test compounds present at 2uM
Assay type: functional

`CC(C)(C)c1cc(CN2CCN(Cc3ccccc3)CC2)cc(C(C)(C)C)c1O` and `Cc1cccc(Cn2nc(-c3ccccc3)c(N3CCCCC3)cc2=O)c1` are the same in Inhibition: 0% for the first, 0% for the second.

Going from `CS(=O)(=O)CCNc1cc(N2CCc3ncnc(Nc4ccc(OCc5cccc(F)c5)c(Cl)c4)c3C2)ncn1` to `CNC(=O)c1cc(Nc2nnc(-c3ccc(C)c(S(=O)(=O)NC4CCCCC4)c3)c3ccccc23)ccc1OC`, the Inhibition rises from 50% to 61%.

First: Br.CC1(C)NC(N)=NC(=N)N1OCCc1ccccc1
Second: CCCC(C(=O)OCCNC)(c1ccccc1)c1ccccc1.Cl
The Inhibition of the first is lower: 95% for the first, 96% for the second.

Going from `Cc1c(Cl)cccc1S(=O)(=O)Nc1ccc(CCN2CCC(N)CC2)cc1.Cl` to `CC(C)(CNC(=O)C1CCN(Cc2ccc(Cl)cc2)CC1)c1nc(-c2ccc(Cl)c(O)c2)c(-c2ccncc2)[nH]1.Cl`, the Inhibition rises from 4% to 83%.

Going from `CS(=O)(=O)c1ccc(-c2nc(NCC3CCCCC3)cc(C(F)(F)F)n2)cc1` to `Cc1ccc(-c2cc(C(=O)Nc3ccc(S(=O)(=O)N4CCCC(C)C4)cc3)[nH]n2)c(O)c1` (stereo not given), the Inhibition rises from 76% to 99%.

Going from `COc1ccc(-n2ccnc2SCC(=O)Nc2cc(Cl)ccc2OC)c(OC)c1` to `CCOc1ccc2c(=NN=Cc3cccc(OC)c3)cc(C)[nH]c2c1`, the Inhibition falls from 92% to 81%.

First: Cl.N=C(N)NN=Cc1ccc2c(c1)Cc1ccccc1-2
Second: Fc1ccc2c(NN=Cc3ccccc3F)ccnc2c1
The Inhibition of the first is lower: 81% for the first, 99% for the second.

First: Clc1ccc2nnc(-c3c(Cl)cccc3Cl)n2n1
Second: Cc1cc(Nc2ccncc2)n2nc(C)c(-c3ccc(Cl)cc3)c2n1
The Inhibition of the first is lower: 60% for the first, 99% for the second.

Going from `Cc1cc(=NN=Cc2ccccc2Cl)c2ccccc2[nH]1` to `Nc1c2c(nc3ccc(C(=O)Nc4ccccc4)cc13)CCCC2`, the Inhibition rises from 30% to 78%.

First: CCOC(=O)Nc1cc(-c2csc(N=C(N)N)n2)cc([N+](=O)[O-])c1
Second: CCCCNS(=O)(=O)c1ccc(NC(=O)c2cc([N+](=O)[O-])ccc2Cl)cc1
The Inhibition of the first is higher: 88% for the first, 47% for the second.

Going from `Cc1csc(-c2nc(NCCc3c(C)noc3C)ncc2-c2ccsc2)n1` to `COc1cc2nc(NCCc3ccccc3)nc(NCc3ccc(C#N)cc3)c2cc1OC`, the Inhibition rises from 82% to 100%.

Going from `CCc1ccnc2c(N3CCCC3=O)cc(C(=O)N[C@@H](Cc3ccccc3)[C@H](O)CNC3CCOCC3)cc12.O=CO` to `CC1CCC(NC(=O)c2nn(-c3ccc(Cl)cc3)c(=O)c3ccccc23)CC1` (stereo not given), the Inhibition falls from 98% to 67%.

First: CN(C)CCOc1cc(NC(=O)Nc2ccc(-c3ccccc3)cc2Cl)ccc1I
Second: CN1CCCc2ccc(NC(=O)Nc3ccc(-c4ccccc4)cc3)cc2C1
The Inhibition of the first is higher: 93% for the first, 47% for the second.

First: NC1CCN(Cc2ccc(-c3ccc(-c4nc5ccccc5[nH]4)cc3)cc2)C1.O=C(O)C(F)(F)F (stereo not given)
Second: CCC(C)NC(=O)Nc1ccc(-c2cccc(-c3nc4cc(C(F)(F)F)ccc4[nH]3)c2)cc1 (stereo not given)
The Inhibition of the first is higher: 100% for the first, 0% for the second.

Going from `Cc1ccc(/C=C/C(=O)NCCCCCN2CCN(C(=O)Nc3ccc(Cl)c(C(F)(F)F)c3)CC2)cc1` to `O=C(/C=C/c1ccc(Cl)c(Cl)c1)NCCCCCN1CCC(NC(=O)Nc2cccc(F)c2)CC1`, the Inhibition rises from 0% to 6%.

Compared with `O=C1Nc2cccc3c2C1(CCCN1CCC(c2c[nH]c4cc(C(F)(F)F)ccc24)CC1)CCC3` (stereo not given), `CCCn1c(O)nnc1SCC(=O)Nc1cc(C(F)(F)F)ccc1Cl` is higher in Inhibition: 37% for the first, 94% for the second.

Going from `[O-][s+]1nc(NCCCN(Cc2cccs2)c2ccccn2)c(NCc2ccccc2)n1` (stereo not given) to `Oc1cccc(-c2cnc3ccc(NCc4ccc(F)cc4)nn23)c1`, the Inhibition rises from 25% to 66%.

Going from `Clc1ncnc2scc(-c3ccc(Br)cc3)c12` to `CC(C)NCC(O)Cn1c2ccc(Br)cc2c2cc(Br)ccc21` (stereo not given), the Inhibition rises from 96% to 100%.

Going from `CCCCCC(C)C(C)c1cc(OC(N)=O)c2c(c1)OC(C)(C)C=C2c1ccncc1` (stereo not given) to `CCN(CC)CCCCNc1cc(-c2[nH]c(C(C)(C)C)nc2-c2ccc3cc(OC)ccc3c2)ccn1.O=C(O)C(F)(F)F`, the Inhibition rises from 0% to 76%.

Compared with `O=C1NC(=S)N/C1=C/C=C/c1ccc([N+](=O)[O-])o1`, `CC(C)(C)c1ccc(CNC(=O)c2cc(CNC3CCNC3)ccc2O)cc1` (stereo not given) is lower in Inhibition: 30% for the first, 1% for the second.
